Among all 85,000 compounds or so, about 35 (0.04%) were called active.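 The calls were made as follows: active = viability drop by adding the cancer drug above about 55%, with treated viability meeting a 40% cutoff (limit read from the data); inactive = the rest, inconclusive results apart.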 The full list was thinned out, with actives kept by preference.

The values below come from PubChem BioAssay AID602 (SRMLSC, 2007).

This assay can be described thus: reversal of MRP1-mediated doxorubicin resistance, primary screen, H69AR cells, doxorubicin co-treatment (AID 602).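 As to differential viability (reversal): larger differential means the compound sensitizes cells more to doxorubicin.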 To be noted: CellTiter-Glo, 72 h, at 10 µM; for differential viability (reversal): stronger effect = higher value.
Where [1] appears, read: H69AR cells + 2 uM doxorubicin, measured here: viability with 2 uM doxorubicin, stronger effect = lower value.
Setting [2] is: H69AR cells, measured here: cytotoxicity without doxorubicin.

Broadly, the viability is a read-out of living cells in per cent, often relative to untreated cells. `Cc1ccc(S(=O)(=O)NCC(=O)N2CCN(c3ccccn3)CC2)cc1`: the differential viability (reversal) (H69AR cells + 2 uM doxorubicin) is 14.2% (inactive). The viability under setting [1] was determined as 87.1% and the viability under setting [2] was found to be 101%.
`COc1ccc(N2CCN(C(=O)CCc3nc(-c4ccc(C)cc4)no3)CC2)cc1`: the differential viability (reversal) (H69AR cells + 2 uM doxorubicin) is 16.8% (inactive). In addition, the viability under setting [1] was 81.6% and the viability under setting [2] is 98.4%.
On to `Cc1nnc(OCC(=O)NCCC2=CCCCC2)c2ccccc12`, for which, under “H69AR cells + 2 uM doxorubicin”, the differential viability (reversal) was -0.56% (inactive). The viability worked out at 101% under setting [1] and 101% under setting [2].
Consider `Cc1nnc(SCC(=O)NC2CCCC2)s1`, for which the differential viability (reversal) (H69AR cells + 2 uM doxorubicin) was 7.72% (inactive). In addition, the viability runs as follows: under setting [1], 107%; under setting [2], 115%.
As to `COc1cccc(OC)c1C(=O)Nc1ccc(N2CCCCC2)cc1`, where the note is “H69AR cells + 2 uM doxorubicin”, the differential viability (reversal) is 15% (inactive). Moreover, the viability was found to be 90.1% under setting [1] and 105% under setting [2].
With `O=C(Nc1ccc2oc(-c3ccc4ccccc4c3)nc2c1)c1cccs1`, the differential viability (reversal) (H69AR cells + 2 uM doxorubicin) is -0.32% (inactive). The viability is, setting by setting: under setting [1], 2.97%; under setting [2], 2.65%.
For `O=C(CN1CCSCC1)N/N=C/c1ccc(F)cc1`, under “H69AR cells + 2 uM doxorubicin”, the differential viability (reversal) was 8.43% (inactive). Besides, the viability is 90.1% under setting [1] and 98.5% under setting [2].
Regarding `O=C(NCCOc1ccccc1)c1ccccc1`, the differential viability (reversal) (H69AR cells + 2 uM doxorubicin) was -3.69% (inactive). The viability under setting [1] worked out at 95.1% and the viability under setting [2] was found to be 91.4%.
For the compound `CS(=O)(=O)N(Cc1ccc(Cl)cc1)c1ccc(C(=O)NCCSCc2ccco2)cc1`, under “H69AR cells + 2 uM doxorubicin”, the differential viability (reversal) was -17.6% (inactive). The viability is, setting by setting: under setting [1], 111%; under setting [2], 93.7%.
Take `CC/C(O)=N\S(=O)(=O)c1ccc(N=NN(C)C)cc1`: for the setting “H69AR cells + 2 uM doxorubicin”, the differential viability (reversal) is -1% (inactive). Also, the viability was 86.7% under setting [1] and 85.7% under setting [2].
The corresponding values for `Nc1ccc(-n2nncc2-c2ccco2)cc1` are 59.2% (active), 39.6% and 98.8%.
For the compound `CC(C)(CNC(=O)c1cc(=O)[nH]c2ccccc12)N1CCOCC1`, under “H69AR cells + 2 uM doxorubicin”, the differential viability (reversal) is 3.32% (inactive). For the same compound, the viability was 97.6% under setting [1] and 101% under setting [2].
The corresponding values for `COc1ccc(CC(NC(C)=O)C(=O)N2CCN(C(=O)Nc3cccc(Cl)c3)CC2)cc1OC` (stereo unspecified) are 6.8% (inactive), 85% and 91.8%.
Regarding `Nn1c(SCC(=O)NC2CCCC2)nnc1-c1ccccc1F`, under “H69AR cells + 2 uM doxorubicin”, the differential viability (reversal) was 13.3% (inactive). Moreover, the viability reads like this: under setting [1], 88.7%; under setting [2], 102%.
For the compound `COC(=O)c1ccccc1NC(=O)CSc1nnnn1C`, under “H69AR cells + 2 uM doxorubicin”, the differential viability (reversal) was -8.64% (inactive). Further, the viability is 104% under setting [1] and 95.3% under setting [2].
`CCOC(=O)Cc1csc(NC(=O)CSc2nnc(-c3cccnc3)n2Cc2ccco2)n1`: the differential viability (reversal) (H69AR cells + 2 uM doxorubicin) was 14.6% (inactive). Besides, the viability by setting is: under setting [1], 85.7%; under setting [2], 100%.
With `COCCn1c(C)cc(C2=NNC(=Nc3ccc(F)cc3)SC2)c1C`, the differential viability (reversal) (H69AR cells + 2 uM doxorubicin) is -17.5% (inactive). The viability runs as follows: under setting [1], 106%; under setting [2], 88.2%.
For `Cc1[nH]n(-c2cccc(Cl)c2)c(=O)c1/C=N/n1c(C)nc2ccccc2c1=O`, the differential viability (reversal) (H69AR cells + 2 uM doxorubicin) was -32.9% (inactive). Also, the viability is 62% under setting [1] and 29.1% under setting [2].
As for `O=C(Nc1ccc(F)c(Cl)c1)C1CCN(S(=O)(=O)c2cccnc2)CC1`, the differential viability (reversal) (H69AR cells + 2 uM doxorubicin) was 1.44% (inactive). Further, the viability is, setting by setting: under setting [1], 70.3%; under setting [2], 71.8%.
For `CCc1ccc2c(c1)C1(NN=C(c3ccccc3)S1)C(=O)N2` (stereo unspecified), the differential viability (reversal) (H69AR cells + 2 uM doxorubicin) was -18.7% (inactive). The viability stood at 34% under setting [1] and 15.2% under setting [2].
With `COC(=O)C1=C(Nc2ccc(OC)cc2)C=C(C)C(C(=O)OC)C1c1ccc(C)cc1` (stereo unspecified), where the note is “H69AR cells + 2 uM doxorubicin”, the differential viability (reversal) is -22.3% (inactive). The viability was 77.8% under setting [1] and 55.6% under setting [2].
The corresponding values for `Cc1cccc(S(=O)(=O)CC(=O)Nc2nc(-c3ccccc3)cs2)c1` are 12.9% (inactive), 86.8% and 99.7%.
As to `CCOC(=O)c1cnc(SCC(=O)Nc2ccccc2C(=O)OC)nc1N`, for the setting “H69AR cells + 2 uM doxorubicin”, the differential viability (reversal) is 2.9% (inactive). Also, the viability by setting is: under setting [1], 84.2%; under setting [2], 87.2%.
For `C=CCn1c(SCC(=O)c2ccc(Br)cc2)nnc1C(C)NC(=O)Cc1ccc(OC)cc1` (stereo unspecified), in that order: 22.5% (inactive), 49.3% and 71.8%.
The corresponding values for `CC1=CC(C)(C)Nc2ccc(OC(=O)C(Cc3ccccc3)N3C(=O)C4CCCCC4C3=O)cc21` (stereo unspecified) are 11.8% (inactive), 68.5% and 80.3%.
With `COc1ccc(C(C#N)N2N=C(C)CC2(C)C)cc1` (stereo unspecified), the differential viability (reversal) (H69AR cells + 2 uM doxorubicin) was 15.2% (inactive). Moreover, the viability runs as follows: under setting [1], 89.1%; under setting [2], 104%.
As to `Cc1cccc(C)c1OC(=O)CSc1nnc(-c2ccccc2)o1`, the differential viability (reversal) (H69AR cells + 2 uM doxorubicin) is 9.93% (inactive). For the same compound, the viability is, setting by setting: under setting [1], 88.5%; under setting [2], 98.4%.
Consider `O=S(=O)(NCCc1ccccc1)c1ccccc1`, for which, under “H69AR cells + 2 uM doxorubicin”, the differential viability (reversal) is 7.78% (inactive). The viability under setting [1] turned out to be 95.5% and the viability under setting [2] is 103%.
The corresponding values for `CCOc1ccc2c(c1)C(c1ccc(C)cc1)=NNC(c1ccc(C)cc1)=N2` are -43% (inactive), 64% and 21%.
Take `CCOC(=O)C1=C(CSc2nnnn2C)N(C)C(=O)NC1c1ccccc1` (stereo unspecified): the differential viability (reversal) (H69AR cells + 2 uM doxorubicin) was 12.1% (inactive). Moreover, the viability runs as follows: under setting [1], 81%; under setting [2], 93.1%.
For the compound `Cc1cccc(N2CCN(C(c3ccc(N(C)C)cc3)c3nnnn3C(C)(C)C)CC2)c1C` (stereo unspecified), the differential viability (reversal) (H69AR cells + 2 uM doxorubicin) was 2.35% (inactive). Further, the viability is 81% under setting [1] and 83.3% under setting [2].
In the case of `COc1ccc(C2CC(=O)n3c(nc4ccccc43)S2)cc1OC` (stereo unspecified), where the note is “H69AR cells + 2 uM doxorubicin”, the differential viability (reversal) is 4.1% (inactive). The viability is, setting by setting: under setting [1], 111%; under setting [2], 115%.
`CC1CCN(S(=O)(=O)c2ccc(S(=O)(=O)NCc3ccco3)cc2)CC1`: the differential viability (reversal) (H69AR cells + 2 uM doxorubicin) is -17.8% (inactive). For the same compound, the viability is 93.1% under setting [1] and 75.4% under setting [2].
For `CC(c1ccccn1)N(CCN(C)C)C(=S)Nc1ccccc1F` (stereo unspecified), in that order: 16.9% (inactive), 100% and 117%.
Take `CCC(C)(C)n1nnnc1CN1CCN(c2nc3ccc(C)cc3cc2C#N)CC1`: the differential viability (reversal) (H69AR cells + 2 uM doxorubicin) is 0.16% (inactive). Besides, the viability under setting [1] was determined as 81.3% and the viability under setting [2] was 81.4%.
Regarding `Cc1cc(C)c(NC(=O)CN2CCOCCOCCOCCOCC2)c(C)c1`, for the setting “H69AR cells + 2 uM doxorubicin”, the differential viability (reversal) was 8.19% (inactive). Also, the viability runs as follows: under setting [1], 89%; under setting [2], 97.2%.
As for `Cc1[nH]n(-c2ccc([N+](=O)[O-])cc2)c(=O)c1C=NCCN1CCN(C(=O)c2ccccc2F)CC1`, under “H69AR cells + 2 uM doxorubicin”, the differential viability (reversal) is -1.07% (inactive). Moreover, the viability runs as follows: under setting [1], 40.5%; under setting [2], 39.4%.
